# Test: small molecules captured by biotinylated probe aFGF10 – biochemical, small-molecule microarray, fluorescence 635/667, stem cell growth factor project, primary screen (AID 1071);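 also: score merges 667 nm spot intensity and signal to noise from triplicate slides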
# Details: higher = more signal
row,SMILES,composite z-score
1,COCCCNC(=O)[C@@]1(Cc2ccccc2)COC(c2ccc(OCCCO)cc2)=N1,0.821
2,COC(=O)[C@]1(Cc2ccccc2CN=[N+]=[N-])N=C(c2ccc(OCCCO)cc2)O[C@@H]1c1ccccc1CN=[N+]=[N-],0.013
3,O=C1NC(=O)C2C1C=CC(C(O)c1ccc(-c3ccccc3)s1)N2Nc1ccccn1 (stereo not given),0.444
4,C=C(C(=O)CC[C@H](OC(=O)c1cccnc1)c1ccc(OCCO)cc1)C(C)C,0.404
5,Cc1ccc(N2C(=O)c3ccccc3[C@](C)(C(=O)NC(C)C)[C@@H]2c2ccc(CO)cc2)nc1,-1.11
6,CCCCC=C[C@@H](NC(=O)CCc1ccccc1)c1ccccc1,0.404
7,C=CCC(OC(C)=O)[C@@H]1[C@@H](N(Cc2cccc3ccccc23)C(=O)c2ccc(C)cc2)c2cc(OCCCO)ccc2N1C(=O)c1ccc2ccccc2c1 (stereo not given in full),0.409
8,C[C@]12C(=O)N(CCCCCO)[C@@H]3C(=O)N(c4ccc(Cl)cc4)CC=CC31O[C@@H]1/C=C\CCCOC(=O)C12 (stereo not given in full),-1.14
9,O=C1c2ccccc2[C@](Cc2ccccc2I)(C(=O)NCC(F)(F)F)[C@H](c2ccc(CO)cc2)N1Cc1ccccc1,0.15
10,O=C(O)[C@@]1(Cc2ccccc2)COC(c2ccc(OCCCO)cc2)=N1,-0.24
11,COCCCNC(=O)[C@]1(Cc2ccccc2)N=C(c2ccc(OCCCO)cc2)O[C@@H]1c1ccccc1N=[N+]=[N-],0.632
12,COCCOC(=O)N1C(=O)[C@@]2(c3cc(C#Cc4ccc(OC)cc4)ccc31)[C@H](C(=O)N1CCc3cc(OC)c(OC)cc3C1)[C@H]1C(=O)O[C@H](c3ccccc3)[C@H](c3ccccc3)N1[C@@H]2c1ccc(OCCO)cc1,0.452
13,CC(C)NC(=O)[C@@]1(Cc2ccccc2I)c2ccccc2C(=O)N(Cc2ccccc2C(F)(F)F)[C@H]1c1ccc(CO)cc1,-0.0029
14,COC(=O)[C@@]1(Cc2ccc(OC)cc2)[C@H]2c3cc(C(=O)N(C)C)n(Cc4cc(F)c(F)c(F)c4)c3C[C@H]2CN1C(=O)c1ccccc1,0.594
15,O=C1N(CCS(=O)(=O)c2ccccc2)Cc2ccccc2C[C@@]12COC(c1ccc(OCCCO)cc1)=N2,0.613
16,Cc1ccc(S[C@]2(C(=O)O)CC(=O)N(Cc3ccccc3C(F)(F)F)[C@@H]2c2ccc(CO)cc2)cc1,-0.338
17,O=C1N(CCS(=O)(=O)c2ccccc2)c2ccccc2[C@H]2OC(c3ccc(OCCCO)cc3)=N[C@@]12CCS(=O)(=O)c1ccccc1,0.202
18,CC(C)C(CO)N1C(=O)[C@@H]2[C@H]3C(=O)OCC=C[C@H]3OC23C=CCN(CCN2CCOCC2)C(=O)[C@@H]13 (stereo not given in full),-0.351

row,SMILES,composite z-score
1,CC(C)(C)OC(=O)CC[C@@]1(C(=O)N2CCCCC2)N=C(c2ccc(OCCCO)cc2)O[C@@H]1c1ccccc1N=[N+]=[N-],1.03
2,CCCCCCC#C[Si](O[C@H](c1ccccc1)c1cn(Cc2cccc(Cl)c2)nn1)(C(C)C)C(C)C,0.238
3,C=CCOC(=O)[C@@H]1[C@H]2C(=O)O[C@H](c3ccccc3)[C@H](c3ccccc3)N2[C@H](c2ccc(OCCOC(=O)[C@@H]3C[C@@H]4C(=O)N5CCC[C@H]5C(=O)N4[C@@H]3c3cccc(OCCO)c3)cc2)[C@@]12C(=O)Nc1ccc(I)cc12,0.0951
4,C=CCC(OC(C)=O)[C@@H]1[C@@H](N(Cc2cccc3ccccc23)C(=O)Cc2ccc(F)cc2)c2cc(OCCCO)ccc2N1C(=O)Cc1ccc(OC)cc1 (stereo not given in full),0.493
5,CO[C@H]1O[C@H](CO)[C@@H](OC(=O)Nc2ccc(C(F)(F)F)cc2)[C@H](OC(=O)Nc2ccccc2)[C@H]1OC(=O)Nc1ccccc1,1.15
6,C=C(COC)C(=O)CC[C@H](OC(=O)c1ccccc1-c1ccccc1C(=O)O)c1ccc(CO)o1,0.738
7,CC(C)CNC(=O)[C@@]1(C)c2ccccc2C(=O)N(Cc2ccccc2)[C@H]1c1ccc(CO)cc1,-1.42
8,CCC[C@@H]1C[C@@]1(CCC)[C@@H](NC(=O)c1ccco1)c1ccc(Cl)cc1,0.0059
9,[N-]=[N+]=NCc1ccccc1[C@H]1OC(c2ccc(OCCCO)cc2)=N[C@@]1(Cc1ccccc1)C(N)=O,0.68
10,COc1ccc([Si](C)(C)[C@H]2[C@H](CCO)O[C@@]3(C(=O)N(Cc4cccc(N5CCOC5=O)c4)c4ccccc43)[C@@H]2C)cc1,0.674
11,C[N+](C)(C)CCCC[C@@H]1NC(=O)[C@@H]2C[C@H](C(=O)NCCCCCNC(=O)CS)[C@H](c3cccc(OCCO)c3)N2C1=O,0.294
12,COCCOC(=O)N1C(=O)[C@@]2(c3cc(C#CC4(O)CCCCCC4)ccc31)[C@H](C(=O)NC[C@H](O)c1ccccc1)[C@H]1C(=O)O[C@H](c3ccccc3)[C@H](c3ccccc3)N1[C@@H]2c1ccc(OCCO)cc1,0.353
13,COc1cccc(C)c1NC(=O)O[C@H]1[C@H](OC(=O)Nc2ccccc2)[C@H](OC(=O)Nc2ccccc2)[C@@H](OC)O[C@@H]1CO,0.401
14,COC(=O)[C@@]1(Cc2ccccc2)[C@H]2c3cc(C(=O)N4CCCC4)n(Cc4ccccc4)c3C[C@H]2CN1C(=O)c1ccccc1,0.742
15,COc1cc2c(cc1OC)CN(C(=O)[C@@H]1[C@H]3C(=O)O[C@H](c4ccccc4)[C@H](c4ccccc4)N3[C@H](c3ccc(OCCO)cc3)[C@@]13C(=O)Nc1ccc(C#CCCO)cc13)CC2,0.944
16,COc1ccc([Si](C)(C)[C@@H]2[C@@H](CC(=O)N(CCO)Cc3ccccc3)O[C@]3(C(=O)N(C)c4c(Br)cc(C)cc43)[C@H]2C)cc1,0.33
17,COC(=O)[C@@]1(Cc2ccccc2)[C@H]2c3cc(C(=O)N4CCCC4)n(Cc4ccc(OC(F)(F)F)cc4)c3C[C@H]2CN1C(=O)c1ccccc1,0.42

# Reference: PubChem BioAssay
